PTHR1 agonist – qHTS for PTHR1 Agonists: Primary Screen | hit rate 0.075% among 410,000 | HEK293 GP2 PTHR1 cells, GloSensor cAMP luminescence, 1 h | Parathyroid hormone/parathyroid hormone-related peptide receptor (Homo sapiens), Q03431 | Potency, µM (titrated, usually from 115 µM), inactives show at the top dose activation, most hits filed as activators; further: potency means the concentration at half of the fitted maximal effect; nearly all actives have a fitted effect of over 55% in size
Target sequence (Q03431 whole entry, looked up): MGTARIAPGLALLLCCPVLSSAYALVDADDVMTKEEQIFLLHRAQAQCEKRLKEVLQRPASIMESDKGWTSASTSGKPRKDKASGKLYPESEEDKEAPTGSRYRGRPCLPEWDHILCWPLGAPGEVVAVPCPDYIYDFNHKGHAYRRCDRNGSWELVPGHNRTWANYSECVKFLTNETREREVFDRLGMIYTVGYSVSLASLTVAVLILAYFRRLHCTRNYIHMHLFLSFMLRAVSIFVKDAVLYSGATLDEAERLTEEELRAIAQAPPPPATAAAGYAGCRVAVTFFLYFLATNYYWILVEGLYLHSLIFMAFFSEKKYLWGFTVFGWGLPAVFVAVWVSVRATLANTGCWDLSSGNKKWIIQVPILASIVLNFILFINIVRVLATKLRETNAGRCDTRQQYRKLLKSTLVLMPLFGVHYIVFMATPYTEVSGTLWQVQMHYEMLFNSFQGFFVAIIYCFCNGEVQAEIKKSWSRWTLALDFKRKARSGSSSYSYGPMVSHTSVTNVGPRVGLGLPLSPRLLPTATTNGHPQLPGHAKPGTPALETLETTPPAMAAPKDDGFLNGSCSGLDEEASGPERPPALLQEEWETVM
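HEK-293-derived GP2 cells expressing PTHR1 and a GloSensor cAMP reporter, 3,000/well, plated overnight, given luciferin plus IBMX (each 0.5 mM as added) for 1 h at 37 °C, then compound for 1 h at 37 °C. Luminescence was read after 15 min at room temperature.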
DRD3 agonist – qHTS of D3 Dopamine Receptor Agonist: qHTS; D(3) dopamine receptor (Homo sapiens), P35462; D3R DiscoveRx beta-arrestin cells, luminescence, 90 min; max activation, %; hit rate 0.58% among 410,000; AID 652048, 2013; in the data active means max activation above about 30%; further: 0% is about no effect
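Cells at 1500/well, incubated overnight, then treated with pinned compounds (dopamine as control) for 90 min at 37 degrees C. DiscoveRx reagent added for 30 - 60 minutes at room temperature; luminescence read.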
DRD3 antagonist – qHTS of D3 Dopamine Receptor Antagonist: qHTS | D(3) dopamine receptor (Homo sapiens), P35462 | D3R cells, DiscoveRx beta-arrestin luminescence, antagonist mode; active compounds read low | max response, negative = inhibition, % | hit rate 2.5% among 360,000; in the data active means max response below about -50%; inconclusive means no clear call, values can overlap the other calls; further: on the % scale 0 is the no-effect control and ±100 the full control effect
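Cells plated overnight at 1500 cells/well, then exposed to library compounds with dopamine controls for 90 minutes at 37 degrees C. DiscoveRx reagent added for 30–60 minutes at room temperature; luminescence read, quantitative HTS format.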
RGS4 inh – Inhibitors of Regulator of G Protein Signaling (RGS) 4: qHTS; Transcreener GDP fluorescence polarization, RGS4-accelerated GTP hydrolysis; Potency, µM (top dose mostly 114 µM), for the others: at the top dose activity change, negative = inhibition, usual class: inhibitors; hit rate 0.039% among 390,000; further: potency means the concentration at half of the fitted maximal effect; on the % scale 0 is the no-effect control and ±100 the full control effect; nearly all actives have a fitted effect of over 75% in size
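MLSMR compounds (23 nl, pin-transferred) preincubated 10 min at room temperature with a 500nM (2x) first reagent, then RGS4 at 900nM (2x) plus Transcreener GDP mix added; fluorescence polarization (620/688 nm) read before and after 90 min at 30 °C.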
BRCA1 expr up – qHTS Assay to Identify Small Molecule Activators of BRCA1 Expression; MCF7-BRCA1-FFLuc reporter, luminescence, 48 h; response scale: scaled: vehicle 0%, 10 µM genistein 100%; Potency, µM (series often up to 46.1 µM), without a hit: at the top dose activation, usual class: activators; hit rate 1.1% among 380,000; further: potency means the concentration at half of the fitted maximal effect; nearly all actives have a fitted effect of over 80% in size
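Luminescence from a BRCA1-driven firefly luciferase in MCF7 cells was read after 48 h compound exposure at 37 C. Data normalized against DMSO and a 10microM genistein activation control, then curve-fitted across the titration.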
B2AR arrestin – qHTS assay of beta-arrestin-biased ligands of beta2-adrenergic receptor; Beta-2 adrenergic receptor (Homo sapiens), P07550; beta-arrestin recruitment to beta2AR, cell-based reporter; Potency, µM (titrated, usually from 46.1 µM), without a hit: at the highest dose activation, actives largely listed as activators; hit rate 0.02% among 330,000; AID 492947, 2010;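 further: potency means the concentration at half of the fitted maximal effect; 0% = DMSO controls and full agonism = EC100 isoproterenol or metaproterenol; nearly all actives have a fitted effect of over 65% in size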
Starred values were filed as active, the others as inactive; [ ] = remark or other dose. Compounds with a hit are over-represented: about 3.7% of the library has one in this group of screens. Unless noted, the call rests on the fitted dose curve; in most records, active means well fitted curve in the direction sought with a large enough effect; inconclusive means small, poorly fitted or top-dose-only effect, or another doubt; inactive means no such curve, though single readings can be large; an effect the other way counts as inactive or inconclusive.

How did COc1cc2c(cc1O)[C@@H]1Cc3ccc(OC)c(O)c3CN1CC2 do in these assays?
PTHR1 agonist: inactive; DRD3 agonist: -89; DRD3 antagonist: -100*; RGS4 inh: 1%; BRCA1 expr up: -57%; B2AR arrestin: 0%

What do the screens show for `CN1CC[C@]2(c3cccc(O)c3)Cc3nc4ccccc4cc3C[C@H]2C1`?
B2AR arrestin: 11µM*

Results for C[C@]12CC[C@H]3[C@@H](CCC4=C(O)C(=O)CC[C@@H]43)[C@@H]1CC[C@@H]2OC(=O)CCC1CCCC1 ?
DRD3 agonist: 3

What do the screens show for `C/C=C1/C[C@@H](C)[C@](O)(CO)C(=O)OCC2=CCN3CC[C@@H](OC1=O)C23` (some centres not stated)?
RGS4 inh: -85%[56.9 µM]

What do the screens show for `CCOC(=O)N(c1ccccc1)P1(=S)OCCO1`?
PTHR1 agonist: inactive; DRD3 agonist: 3; DRD3 antagonist: -52*; RGS4 inh: -28%; BRCA1 expr up: -1%; B2AR arrestin: 0%

Results for c1ccc2c(N3CCNCC3)cccc2c1 ?
PTHR1 agonist: -6%; DRD3 agonist: -92; DRD3 antagonist: 0; RGS4 inh: -7%[56.9 µM]; BRCA1 expr up: 4%

What do the screens show for `Fc1cccc(F)c1CN1CCN(c2ccc(Cl)cc2)CC1`?
PTHR1 agonist: inactive; DRD3 agonist: -12; DRD3 antagonist: -16; RGS4 inh: 18%; BRCA1 expr up: -27%; B2AR arrestin: -1%

How did O=c1[nH]c(=S)n(C2CC2)c(O)c1C=NCCN1CCOCC1 do in these assays?
PTHR1 agonist: inactive; DRD3 agonist: -3; DRD3 antagonist: 3; RGS4 inh: 3%; BRCA1 expr up: -2%; B2AR arrestin: 0%

What do the screens show for `O=C1NC(=O)C2(Cc3ccccc3N3CCCC32)C(=O)N1c1cccc(Cl)c1` (configuration not stated)?
PTHR1 agonist: inactive; DRD3 agonist: 2; DRD3 antagonist: 8; RGS4 inh: -22%; BRCA1 expr up: -16%; B2AR arrestin: 0%

What do the screens show for `Cc1ccc2c(c1)=C(c1ccccc1)N(O)CC(=O)N=2`?
PTHR1 agonist: -46%; DRD3 agonist: 6; DRD3 antagonist: 0; RGS4 inh: 3%; BRCA1 expr up: -11%; B2AR arrestin: 0%

Results for COc1cccc(NC(=O)N2CCC3(CC2)OCCO3)c1 ?
PTHR1 agonist: -45%; DRD3 agonist: -5; DRD3 antagonist: 16; RGS4 inh: 4%; BRCA1 expr up: 11µM*; B2AR arrestin: -2%

Results for Fc1ccc(CN2CCN(c3ccc(Cl)cc3)CC2)cc1 ?
PTHR1 agonist: -38%; DRD3 agonist: 0; DRD3 antagonist: -52*; RGS4 inh: 23%; BRCA1 expr up: -10%; B2AR arrestin: 0%

Results for COC1=CC(=O)[C@]2(C=C1OC)OC[C@@H]1Oc3c(ccc4c3C=CC(C)(C)O4)C(=O)[C@@H]12 ?
PTHR1 agonist: -25%; DRD3 agonist: 70*; DRD3 antagonist: 61; RGS4 inh: 9%; BRCA1 expr up: 0%; B2AR arrestin: 0%

What do the screens show for `CCCCN(Cc1ccccc1)C1CCN(CCc2ccccc2)CC1`?
PTHR1 agonist: inactive; DRD3 agonist: -25; DRD3 antagonist: inconclusive; RGS4 inh: -23%; BRCA1 expr up: 0%; B2AR arrestin: 0%

How did CCOc1ccc(S(=O)(=O)NCCc2sc3nc(-c4ccc(C)cc4)nn3c2C)cc1 do in these assays?
PTHR1 agonist: -90%; DRD3 agonist: 10; RGS4 inh: -24%

How did CN1[C@@H]2CC[C@H]1CC(OC1c3ccccc3CCc3ccccc31)C2 (some centres not stated) do in these assays?
PTHR1 agonist: -26%; DRD3 agonist: -88; DRD3 antagonist: -91*; RGS4 inh: -2%; BRCA1 expr up: -7%; B2AR arrestin: 0%

Results for CC(=O)OC1CCC2(C)C(CCC3C2CC(=O)C2(C)C3CC(N3CC3)C2C(C)=O)C1 (configuration not stated) ?
PTHR1 agonist: 50µM*; DRD3 agonist: 5; DRD3 antagonist: -1; RGS4 inh: -15%; BRCA1 expr up: -45%

Results for O=C(CCN1CCN(c2ccccc2)CC1)c1ccc(Br)cc1 ?
PTHR1 agonist: -9%; DRD3 agonist: -3; DRD3 antagonist: -60*; RGS4 inh: inconclusive; BRCA1 expr up: -20%; B2AR arrestin: 0%

How did CC(Cc1ccccc1)NC(=O)CN1CCCC1=O (configuration not stated) do in these assays?
PTHR1 agonist: 30%; DRD3 agonist: -2; DRD3 antagonist: -4; RGS4 inh: 17%; BRCA1 expr up: -15%; B2AR arrestin: -1%

What do the screens show for `CC(C)NC(=O)N1Cc2cc(C(=O)NC3CCCCC3)nc(-c3cccc(-c4cccnc4)c3)c2[C@@H]1CCO`?
PTHR1 agonist: -46%; DRD3 agonist: 29; DRD3 antagonist: -5; BRCA1 expr up: -33%

Results for COc1ccc(Cl)cc1C(=O)C1CCCN(CCO)C1 (configuration not stated) ?
PTHR1 agonist: inactive; DRD3 agonist: -27; DRD3 antagonist: -50*; RGS4 inh: -3%; BRCA1 expr up: 12%; B2AR arrestin: -1%

How did Nc1ccc(CCN2CCN(c3cccc(C(F)(F)F)c3)CC2)cc1 do in these assays?
PTHR1 agonist: -30%; DRD3 agonist: -64; DRD3 antagonist: -109*; RGS4 inh: inconclusive; BRCA1 expr up: 8%

What do the screens show for `CCC(OC(C)=O)C(CC(C)NC)(c1ccccc1)c1ccccc1` (configuration not stated)?
DRD3 agonist: -13

Results for CCCCCCC(=O)O[C@H]1CC[C@H]2[C@@H]3CC[C@H]4CC(=O)C=C(C)[C@]4(C)[C@H]3CC[C@]12C ?
DRD3 agonist: 7

How did CC[C@H]1[C@@H]2C[C@H]3[C@@H]4N(C)c5ccccc5[C@]45C[C@@H](C2[C@H]5O)N3[C@@H]1O (some centres not stated) do in these assays?
DRD3 agonist: -25

Results for Cc1nc2ccccc2c(=O)n1-c1ccccc1Cl ?
DRD3 agonist: 8

How did CCCc1nnc(NC(=O)CCC(=O)N2CCN(CCOC(c3ccccc3)c3ccccc3)CC2)s1 do in these assays?
PTHR1 agonist: inactive; DRD3 agonist: -5; DRD3 antagonist: 4; RGS4 inh: -25%; BRCA1 expr up: 16%; B2AR arrestin: -1%

What do the screens show for `FC(F)(F)c1ccc2c(c1)N(CCCN1CCN(CCCl)CC1)c1ccccc1S2`?
PTHR1 agonist: inactive; DRD3 agonist: -18; DRD3 antagonist: -78*; RGS4 inh: -41%; BRCA1 expr up: -68%; B2AR arrestin: 0%
